{
  "source": "paper PMC5700166",
  "data": [
    {"biological_target": "T1, GST-Nv-NF-kB (Ser allele) (Nematostella vectensis, UniProt A7UNT2 2-411)", "T1 sequence": "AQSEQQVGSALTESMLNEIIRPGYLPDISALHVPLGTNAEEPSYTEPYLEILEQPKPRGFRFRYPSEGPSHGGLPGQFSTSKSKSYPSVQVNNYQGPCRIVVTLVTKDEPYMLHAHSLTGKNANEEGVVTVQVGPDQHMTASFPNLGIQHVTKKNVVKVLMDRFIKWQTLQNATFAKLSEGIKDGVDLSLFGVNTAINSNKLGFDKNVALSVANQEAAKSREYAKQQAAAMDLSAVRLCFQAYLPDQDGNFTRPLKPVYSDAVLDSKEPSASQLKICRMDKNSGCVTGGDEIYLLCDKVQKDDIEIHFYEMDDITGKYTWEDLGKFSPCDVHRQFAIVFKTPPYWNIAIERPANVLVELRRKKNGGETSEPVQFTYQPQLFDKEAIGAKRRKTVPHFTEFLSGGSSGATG", "assay": "protein-binding microarray (PBM); PBM: ~300 nM protein, 6 mM HEPES pH 7.8, 80 mM KCl, 0.5 mM EDTA, 0.5 mM EGTA, 6% glycerol, 35 ng/ul poly-dIdC, 1% milk, 1 h, room temperature; Ap Aiptasia and Nv Nematostella (sea anemones) / Co Capsaspora / Aq Amphimedon (sponge) / Dm Drosophila / Hu human; RHD is the Rel homology domain; high values mean tight binding", "details": "dsDNA, one strand shown", "units": {"binding signal": "z-score"}, "values": [
      {"sequence": "CCGATTAACATCACTTCCCCCCATGATGTTAATCGGGTCTTGATTCGCTTGACGCTGCTG", "binding signal": 4.67},
      {"sequence": "CCGATTAACATCAGGGATTTTTATGATGTTAATCGGGTCTTGATTCGCTTGACGCTGCTG", "binding signal": 5.24},
      {"sequence": "CCGATTAACATCAGGGGATATAATGATGTTAATCGGGTCTTGATTCGCTTGACGCTGCTG", "binding signal": 6.48},
      {"sequence": "CCGATTAACATCAAGGGGGGGGGTGATGTTAATCGGGTCTTGATTCGCTTGACGCTGCTG", "binding signal": 4.84},
      {"sequence": "CCGATTAACATCACAGAAACCCCTGATGTTAATCGGGTCTTGATTCGCTTGACGCTGCTG", "binding signal": 4.97},
      {"sequence": "CCGATTAACATCAAAAAATCTCCTGATGTTAATCGGGTCTTGATTCGCTTGACGCTGCTG", "binding signal": 1.5},
      {"sequence": "CCGATTAACATCAAAAATTCACCTGATGTTAATCGGGTCTTGATTCGCTTGACGCTGCTG", "binding signal": 3.83},
      {"sequence": "CCGATTAACATCAAGGGGGGAACTGATGTTAATCGGGTCTTGATTCGCTTGACGCTGCTG", "binding signal": 6.05},
      {"sequence": "CCGATTAACATCAAACCCCCCCCTGATGTTAATCGGGTCTTGATTCGCTTGACGCTGCTG", "binding signal": 5.04},
      {"sequence": "CCGATTAACATCACATATCCCCCTGATGTTAATCGGGTCTTGATTCGCTTGACGCTGCTG", "binding signal": 6.2},
      {"sequence": "CCGATTAACATCACCCCCCCCCGTGATGTTAATCGGGTCTTGATTCGCTTGACGCTGCTG", "binding signal": 5.34},
      {"sequence": "CCGATTAACATCAATACCCCCCCTGATGTTAATCGGGTCTTGATTCGCTTGACGCTGCTG", "binding signal": 4.49},
      {"sequence": "CCGATTAACATCACGGGGTTTTCTGATGTTAATCGGGTCTTGATTCGCTTGACGCTGCTG", "binding signal": 5.22},
      {"sequence": "CCGATTAACATCAAAAAGCCCCGTGATGTTAATCGGGTCTTGATTCGCTTGACGCTGCTG", "binding signal": 6.26},
      {"sequence": "CCGATTAACATCAATCCCCCCCGTGATGTTAATCGGGTCTTGATTCGCTTGACGCTGCTG", "binding signal": 4.97},
      {"sequence": "CCGATTAACATCACCGCTTCCCTTGATGTTAATCGGGTCTTGATTCGCTTGACGCTGCTG", "binding signal": 1.69},
      {"sequence": "CCGATTAACATCAAATTTACCCCTGATGTTAATCGGGTCTTGATTCGCTTGACGCTGCTG", "binding signal": 5.32},
      {"sequence": "CCGATTAACATCAGGGGGGAACATGATGTTAATCGGGTCTTGATTCGCTTGACGCTGCTG", "binding signal": 6.09},
      {"sequence": "CCGATTAACATCAAATACCCCCCTGATGTTAATCGGGTCTTGATTCGCTTGACGCTGCTG", "binding signal": 6.55},
      {"sequence": "CCGATTAACATCAGGGGCTTACCTGATGTTAATCGGGTCTTGATTCGCTTGACGCTGCTG", "binding signal": 3.61},
      {"sequence": "CCGATTAACATCAAGGGGGGGAGTGATGTTAATCGGGTCTTGATTCGCTTGACGCTGCTG", "binding signal": 4.08},
      {"sequence": "CCGATTAACATCAGGTATTTCCATGATGTTAATCGGGTCTTGATTCGCTTGACGCTGCTG", "binding signal": 1.6},
      {"sequence": "CCGATTAACATCAGAAACTTCCCTGATGTTAATCGGGTCTTGATTCGCTTGACGCTGCTG", "binding signal": 4.61},
      {"sequence": "CCGATTAACATCAGGAACTCCCCTGATGTTAATCGGGTCTTGATTCGCTTGACGCTGCTG", "binding signal": 5.51},
      {"sequence": "CCGATTAACATCAAGGGGGGACTTGATGTTAATCGGGTCTTGATTCGCTTGACGCTGCTG", "binding signal": 4.99},
      {"sequence": "CCGATTAACATCAGCTCCCCCCCTGATGTTAATCGGGTCTTGATTCGCTTGACGCTGCTG", "binding signal": 3.44},
      {"sequence": "CCGATTAACATCAGGGGACCCCCTGATGTTAATCGGGTCTTGATTCGCTTGACGCTGCTG", "binding signal": 5.69},
      {"sequence": "CCGATTAACATCAAGGGAATTCCTGATGTTAATCGGGTCTTGATTCGCTTGACGCTGCTG", "binding signal": 6.53},
      {"sequence": "CCGATTAACATCAAAATTCCCGATGATGTTAATCGGGTCTTGATTCGCTTGACGCTGCTG", "binding signal": 4.77},
      {"sequence": "CCGATTAACATCAGGAGTCCCCCTGATGTTAATCGGGTCTTGATTCGCTTGACGCTGCTG", "binding signal": 5.14},
      {"sequence": "CCGATTAACATCATTTTACCTTGTGATGTTAATCGGGTCTTGATTCGCTTGACGCTGCTG", "binding signal": 3.39},
      {"sequence": "CCGATTAACATCAGGGGGTTAAATGATGTTAATCGGGTCTTGATTCGCTTGACGCTGCTG", "binding signal": 4.45},
      {"sequence": "CCGATTAACATCAAACCTTCCCCTGATGTTAATCGGGTCTTGATTCGCTTGACGCTGCTG", "binding signal": 5.79},
      {"sequence": "CCGATTAACATCAATCCACCCCCTGATGTTAATCGGGTCTTGATTCGCTTGACGCTGCTG", "binding signal": 3.94},
      {"sequence": "CCGATTAACATCACACTCCCCCCTGATGTTAATCGGGTCTTGATTCGCTTGACGCTGCTG", "binding signal": 4.56},
      {"sequence": "CCGATTAACATCACGTGGGGCGTTGATGTTAATCGGGTCTTGATTCGCTTGACGCTGCTG", "binding signal": 1.01},
      {"sequence": "CCGATTAACATCACCGAACCCCCTGATGTTAATCGGGTCTTGATTCGCTTGACGCTGCTG", "binding signal": 5.24},
      {"sequence": "CCGATTAACATCAGGGGGTATTATGATGTTAATCGGGTCTTGATTCGCTTGACGCTGCTG", "binding signal": 6.38},
      {"sequence": "CCGATTAACATCAAAAGGAAATTTGATGTTAATCGGGTCTTGATTCGCTTGACGCTGCTG", "binding signal": 1.08},
      {"sequence": "CCGATTAACATCAAAATGCCCCCTGATGTTAATCGGGTCTTGATTCGCTTGACGCTGCTG", "binding signal": 4.81}
    ]}
  ]
}
